Several values for one entry are separate records, joined by “and”; a condition that tells them apart may be missing. Equal values may be shown once. In all, about 5,500 compounds went through this assay and about 2,000 (36%) were called active. Roughly 18% stayed inconclusive and do not appear here. Cut-off read from the data, not from the text of the source: active = normalized growth mostly below about 0.91 (no sharp cut-off); inconclusive = no clear call, values can overlap the other calls; inactive = mostly above about 0.92. The list shows a part of the results.
Assay: chemical genetic growth profiling, strain panel (AID 1159580);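 note: tested at 20 µM; growth read once vehicle control cultures reached saturation at 30 °C; 1 = growth at the plate median or of vehicle wells; lower values mean less growth of the strain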
Conditions: S. cerevisiae deletion strains, growth OD
[1] = locus YAL040C, strain CLN3, active compounds read low
[2] = locus YCL061C, strain MRC1 (second series), active compounds read low
[3] = locus YDR150W, strain NUM1, active compounds read low
[4] = locus YDR363W, strain ESC2, active compounds read low
[5] = locus YER002W, strain NOP16, active compounds read low
[6] = locus YGR078C, strain PAC10, active compounds read low
[7] = locus YMR307W, strain GAS1, active compounds read low
[8] = locus YNL153C, strain GIM3, active compounds read low
[9] = locus YNL175C, strain NOP13, active compounds read low
[10] = locus YNL197C, strain WHI3, active compounds read low
[11] = locus YNL224C, strain SQS1, active compounds read low
[12] = locus YOR083W, strain WHI5 (second series), active compounds read low
[13] = locus YJR075W, strain HOC1, active compounds read low

Measured: normalized growth

N[C@@H](CCC(=O)N[C@H](CSN=O)C(=O)NCC(=O)O)C(=O)O
inactive: [1] 1 | [2] 1.01 | [3] 1 | [4] 1.05 | [5] 1 | [6] 1.02 | [7] 0.996 | [8] 1.01 | [9] 1.01 | [10] 1 | [11] 1 | [12] 1.01 | locus YPL055C, strain LGE1, active compounds read low 1.02 | locus YPL241C, strain CIN2, active compounds read low 0.995

CCn1ccnc1CC1COc2ccccc2O1 (configuration not stated)
inactive: [1] 1.02 | [2] 1 | [3] 1 | [4] 0.993 | [5] 1.01 | locus YGR229C, strain SMI1, active compounds read low 0.993 | [13] 1 | [7] 0.996 | locus YNL128W, strain TEP1, active compounds read low 1.01 | [9] 0.997 | [10] 0.996 | [11] 1.01 | [12] 1.07

COc1c2c(cc3c1OCO3)CCN(C)C2
inactive: locus YAL021C, strain ccr4, active compounds read low 0.987 | locus YAL026C, strain drs2, active compounds read low 1.01 | locus YAL030W, strain snc1, active compounds read low 1.01 | locus YBL061C, strain skt5, active compounds read low 1.02 | locus YBR009C, strain hhf1, active compounds read low 1.02 | locus YBR021W, strain FUR4, active compounds read low 0.988 | locus YBR023C, strain chs3, active compounds read low 1.01 | locus YBR171W, strain sec66, active compounds read low 1.03 | locus YBR229C, strain ROT2, active compounds read low 1.01 | locus YBR231C, strain swc5, active compounds read low 1.01 | locus YBR279W, strain paf1, active compounds read low 1 | locus YCL011C, strain gbp2, active compounds read low 1.01 | locus YCL016C, strain dcc1, active compounds read low 1.01 | locus YCL029C, strain bik1, active compounds read low 1 | locus YCL061C, strain MRC1, active compounds read low 1.02 | locus YCL069W, strain vba3, active compounds read low 1 | locus YCR088W, strain abp1, active compounds read low 1.01 | locus YDL005C, strain med2, active compounds read low 1.02 | locus YDL035C, strain GPR1, active compounds read low 1.02 | locus YDL040C, strain nat1, active compounds read low 0.996 | locus YDL074C, strain BRE1, active compounds read low 1.01 | locus YDL101C, strain DUN1, active compounds read low 1.02 | locus YDL185W, strain tfp1, active compounds read low 0.995 | locus YDL192W, strain arf1, active compounds read low 1.01 | locus YDR001C, strain nth1, active compounds read low 1.01 | locus YDR069C, strain doa4, active compounds read low 1.02 | locus YDR101C, strain arx1, active compounds read low 1 | locus YDR137W, strain rgp1, active compounds read low 1.01 | locus YDR159W, strain sac3, active compounds read low 1.01 | locus YDR162C, strain NBP2, active compounds read low 1.01 | locus YDR195W, strain ref2 0.999 | locus YDR297W, strain sur2, active compounds read low 0.999 | locus YDR318W, strain mcm21, active compounds read low 1 | locus YDR334W, strain swr1, active compounds read low 1.02 | locus YDR335W, strain msn5, active compounds read low 0.998 | locus YDR388W, active compounds read low 1 | locus YDR392W, strain spt3, active compounds read low 0.991 | locus YDR502C, strain sam2, active compounds read low 1 | locus YEL003W, strain gim4, active compounds read low 1.01 | locus YEL037C, strain rad23, active compounds read low 1 | locus YEL061C, strain CIN8 (second series), active compounds read low 1 | locus YEL061C, strain CIN8, active compounds read low 1.01 | locus YER015W, strain faa2, active compounds read low 1.01 | locus YER016W, strain bim1, active compounds read low 1.02 | locus YER110C, active compounds read low 0.996 | locus YER111C, strain swi4, active compounds read low 1.01 | locus YER155C, strain BEM2 (second series), active compounds read low 1.02 | locus YER155C, strain BEM2, active compounds read low 1.01 | locus YER167W, strain BCK2, active compounds read low 1 | locus YFR010W, strain ubp6, active compounds read low 1.02 | locus YGL078C, strain dbp3, active compounds read low 1 | locus YGL086W, strain mad1, active compounds read low 1.02 | locus YGL167C, strain pmr1, active compounds read low 1.02 | locus YGL173C, strain kem1, active compounds read low 1.02 | locus YGL227W, strain vid30, active compounds read low 1.01 | locus YGL240W, strain doc1, active compounds read low 1.02 | locus YGL248W, strain PDE1, active compounds read low 1.01 | locus YGL253W, strain hxk2, active compounds read low 1.01 | [6] 1.01 | locus YGR135W, strain pre9, active compounds read low 0.992 | locus YGR252W, strain gcn5, active compounds read low 0.986 | locus YHR013C, strain ard1, active compounds read low 1.01 | locus YHR027C, strain rpn1, active compounds read low 1.02 | locus YHR030C, strain SLT2, active compounds read low 1 and 1.06 | locus YHR079C, strain IRE1 (second series), active compounds read low 1.02 | locus YHR079C, strain IRE1, active compounds read low 1.05 | locus YHR094C, strain hxt1, active compounds read low 0.994 | locus YHR129C, strain ARP1, active compounds read low 1 | locus YHR142W, strain chs7, active compounds read low 0.991 | locus YHR200W, strain rpn10, active compounds read low 0.975 | locus YIL066C, strain RNR3, active compounds read low 1.01 | locus YIL073C, strain SPO22, active compounds read low 1.01 | locus YIL125W, strain kgd1, active compounds read low 1 | locus YIR030C, strain dcg1, active compounds read low 0.997 | locus YJL092W, strain hpr5, active compounds read low 1.01 | locus YJL095W, strain BCK1 (second series), active compounds read low 1.01 | locus YJL095W, strain BCK1, active compounds read low 0.996 and 1.04 | locus YJL115W, strain asf1, active compounds read low 1.01 | locus YJL129C, strain trk1, active compounds read low 1.03 | locus YJL134W, strain LCB3, active compounds read low 0.998 | locus YJL154C, strain vps35, active compounds read low 0.998 | locus YJL164C, strain tpk1, active compounds read low 0.992 | locus YJL166W, strain qcr8, active compounds read low 0.999 | locus YJL168C, strain set2, active compounds read low 1 | locus YJL187C, strain SWE1 (second series), active compounds read low 1.01 | locus YJL187C, strain SWE1, active compounds read low 1.01 | locus YJR043C, strain POL32, active compounds read low 1.02 | locus YJR066W, strain TOR1, active compounds read low 0.976 | [13] 1.01 | locus YKL009W, strain mrt4, active compounds read low 1.02 | locus YKL068W, active compounds read low 0.992 | locus YKL085W, strain MDH1 (second series), active compounds read low 0.999 | locus YKL085W, strain MDH1, active compounds read low 0.999 | locus YKL160W, strain elf1, active compounds read low 0.992 | locus YKL190W, strain CNB1, active compounds read low 1.01 | locus YKR001C, strain vps1, active compounds read low 0.964 | locus YKR026C, strain gcn3, active compounds read low 1.01 | locus YKR091W, strain srl3, active compounds read low 0.998 | locus YLL001W, strain dnm1, active compounds read low 0.991 | locus YLL026W, active compounds read low 1.01 | locus YLL041C, strain sdh2, active compounds read low 1.01 | locus YLR027C, strain aat2, active compounds read low 1.02 | locus YLR039C, strain RIC1, active compounds read low 1.02 | locus YLR058C, strain SHM2, active compounds read low 1.01 | locus YLR102C, strain apc9, active compounds read low 0.997 | locus YLR113W, strain HOG1, active compounds read low 1.04 | locus YLR221C, strain rsa3, active compounds read low 1.03 | locus YLR258W, strain gsy2, active compounds read low 0.999 | locus YLR262C, strain YPT6 (second series), active compounds read low 0.987 | locus YLR262C, strain YPT6, active compounds read low 1.01 | locus YLR268W, strain sec22, active compounds read low 1.01 | locus YLR320W, strain mms22, active compounds read low 1.02 | locus YLR330W, strain CHS5, active compounds read low 1.01 | locus YLR342W, strain FKS1 (second series), active compounds read low 1.01 | locus YLR342W, strain FKS1, active compounds read low 1 | locus YLR357W, strain rsc2, active compounds read low 1.01 | locus YLR370C, strain arc18, active compounds read low 1.01 | locus YLR371W, strain rom2, active compounds read low 1 | locus YLR384C, strain iki3, active compounds read low 1.02 | locus YLR418C, strain cdc73, active compounds read low 0.957 | locus YML016C, strain PPZ1, active compounds read low 0.986 | locus YML032C, strain rad52, active compounds read low 0.982 | locus YML120C, strain ndi1, active compounds read low 1 | locus YML124C, strain tub3, active compounds read low 0.99 | locus YMR058W, strain fet3, active compounds read low 1.02 | locus YMR078C, strain ctf18, active compounds read low 0.996 | locus YMR125W, strain sto1, active compounds read low 1 | locus YMR129W, active compounds read low 1.01 | locus YMR205C, strain PFK2, active compounds read low 0.996 | locus YMR223W, strain ubp8, active compounds read low 0.992 | locus YMR231W, strain pep5, active compounds read low 0.987 | locus YMR263W, strain SAP30, active compounds read low 1.02 | [7] 1.02 | locus YNL067W, strain RPL9B, active compounds read low 1.01 | locus YNL071W, strain lat1, active compounds read low 1 | [8] 1 | locus YNL183C, strain NPR1, active compounds read low 0.985 | locus YNL209W, strain ssb2, active compounds read low 1 | locus YNL233W, strain BNI4, active compounds read low 1.01 | locus YNL248C, strain rpa49, active compounds read low 1.02 | locus YNL250W, strain rad50, active compounds read low 0.993 | locus YNL271C, strain bni1, active compounds read low 1.01 | locus YNL298W, strain CLA4, active compounds read low 0.984 | locus YNL307C, strain MCK1, active compounds read low 1 | locus YNL322C, strain KRE1 (second series), active compounds read low 1.02 | locus YNL322C, strain KRE1, active compounds read low 1.01 | locus YNR049C, strain mso1, active compounds read low 1.01 | locus YNR052C, strain pop2, active compounds read low 1.01 | locus YOL012C, strain htz1 0.662 | locus YOL147C, strain pex11, active compounds read low 0.979 | locus YOR001W, strain rrp6, active compounds read low 1.04 | locus YOR061W, strain CKA2, active compounds read low 1.01 | locus YOR069W, strain VPS5, active compounds read low 1.01 | locus YOR070C, strain gyp1, active compounds read low 1.02 | locus YOR080W, strain dia2, active compounds read low 1.01 | locus YOR083W, strain WHI5, active compounds read low 0.991 | locus YOR106W, strain vam3, active compounds read low 1.02 | locus YOR136W, strain idh2, active compounds read low 1.02 | locus YOR144C, strain elg1, active compounds read low 0.985 | locus YOR184W, strain ser1, active compounds read low 1.04 | locus YOR231W, strain MKK1, active compounds read low 1.04 | locus YOR265W, strain rbl2, active compounds read low 1.01 | locus YOR270C, strain vph1, active compounds read low 1.01 | locus YOR290C, strain snf2, active compounds read low 0.981 | locus YOR316C, strain cot1, active compounds read low 0.991 | locus YPL051W, strain arl3, active compounds read low 1.01 | locus YPL078C, strain atp4, active compounds read low 0.981 | locus YPL106C, strain sse1, active compounds read low 0.996 | locus YPL240C, strain hsp82, active compounds read low 1.01 | locus YPL256C, strain CLN2, active compounds read low 1.06 | locus YPR119W, strain clb2, active compounds read low 1 | locus YPR141C, strain kar3, active compounds read low 0.991 | locus YPR163C, strain tif3, active compounds read low 0.995 | locus YPR167C, strain met16, active compounds read low 0.996 | strain wtn01, active compounds read low 0.997

From PubChem BioAssay AID1159580 (chemical genetic matrix, 2015)
